# Assay outcomes (PubChem)
# Rows were chosen to be rich in hits. Some 21% of all compounds tested hit in one or more screens of this group.
# NS1 function inh – influenza NS1 inhibition. Potency, µM (top dose mostly 46.1 µM), without a hit: at the highest dose activity, positive = more growth. actives 0.4% (n = 270,000). AID 2326; calls by dose curve; note: potency is the fitted concentration of half-maximal effect; actives are rising curves; nearly all actives have a fitted effect of over 50% in size
#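 OD600 was taken as the measure of yeast growth restored by compound in an NS1-expressing S. cerevisiae strain. Cells had been washed out of glucose medium and diluted 1:100 into galactose -URA medium, pH 6.0.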
# Pf growth 96h – inhibits malaria parasite growth, 96 h; Potency, µM (titrated, usually from 28.7 µM), for inactives: top-dose activity change, negative = inhibition, actives largely listed as inhibitors; P. falciparum luciferase reporter growth, 96 h; actives 6.9% (n = 320,000); note: potency is the fitted concentration of half-maximal effect; % is set by controls: 0 for no effect and ±100 for the full control effect
#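 Plates of compound plus infected erythrocytes (2% hematocrit, 0.05% parasitemia final) incubate 96 hours, 37 C, 5% CO2. Detection reagent added; reduced luminescence from the parasites' luciferase reporter flags inhibition.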
# CHX counter – counter-screen hit for Shiga toxin inhibitors, cycloheximide; cell reporter, cycloheximide protein synthesis inhibition counterscreen; max response, %; actives 12% (n = 300,000); in the data active = max response mostly above about 13%, no sharp cut-off; inactive = mostly below about 14%; note: read at 38.3 µM for the half of the compounds with a filed dose; 0% is about no effect
# Shiga inhibitor – blocks Shiga toxin action in Vero cells; Vero cells, Shiga toxin protein synthesis inhibition reporter; inhibition, % at 38.7 µM; actives 9.2% (n = 290,000); AID 2315; in the data active = inhibition mostly above about 28%, no sharp cut-off; inactive = mostly below about 43%; note: 0% is about no effect
# Pf growth 48h – P. falciparum growth inhibition at 48 hours (one generation) | P. falciparum luciferase growth in erythrocytes, 48 h | actives 5.9% (n = 310,000) | Potency, µM (top dose mostly 28.7 µM), inactives show top-dose activity change, negative = inhibition, most hits filed as inhibitors; note: potency is the fitted concentration of half-maximal effect; % is set by controls: 0 for no effect and ±100 for the full control effect
#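 Luciferase-expressing parasites in RBCs, 2% Hct / 0.1% parasitemia final; RPMI 1640 + 0.5% Albumax; 37 C, 5% CO2, one generation; luminescence read-out, lower signal = inhibition.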
# SARS PLpro yeast – inhibitors of SARS-CoV papain-like protease in yeast; S. cerevisiae expressing SARS-CoV PLpro, growth rescue; Potency, µM (titrated, usually from 32.9 µM), without a hit: top-dose activity, positive = growth rescue, most hits filed as activators; actives 0.19% (n = 330,000); AID 485353; calls by dose curve; note: potency is the fitted concentration of half-maximal effect; 0% is about no effect; nearly all actives have a fitted effect of over 55% in size
# Starred values were filed as active, the others as inactive; ? = inconclusive; · = no result given. Unless noted, calls come from the whole dose curve; as a rule, active = well fitted inhibition curve with a large enough effect; inconclusive = small, poorly fitted or top-dose-only effect, or another doubt; inactive = no such curve, though single readings can be large or run the other way.
SMILES,NS1 function inh,Pf growth 96h,CHX counter,Shiga inhibitor,Pf growth 48h,SARS PLpro yeast
CCN(C[C@H]1N[C@@](C)(C(=O)OC)[C@H]2C(=O)N(C)C(=O)[C@@H]12)S(=O)(=O)c1ccc(-c2ccccc2)cc1,·,·,·,·,·,1%
Fc1cccc(Cl)c1CSc1ncn[nH]1,9%,·,-4,-10,0%,5%
Cc1ccc(C(=O)CSc2nc3ccccc3c(=O)[nH]2)cc1C,-5%,?,11,20,41%,1%
Cc1ccccc1NC(=S)NC(=O)COc1ccccc1C,7%,20%,27*,-14,13%,-5%
O=C(COC(=O)c1ccccn1)Nc1ccc2c(c1)OCCO2,·,·,·,·,·,1%
N#Cc1ccc(Oc2cccc3cccnc23)c([N+](=O)[O-])c1,2%,5%,-1,25,12%,-1%
Cc1csc(NC(=O)c2cc(-c3ccccc3)nc3ccccc23)n1,?,?,-1,-11,?,-5%
O=C(c1cccs1)N1CCC(c2nc3c(nnn3Cc3ccccc3Cl)c(=O)[nH]2)CC1,-2%,0%,-2,-7,10µM*,3%
Cc1ccc(-c2[nH]ncc2C(=O)c2ccc(Br)cc2)c(O)c1,-45%,?,11*,19,?,-6%
CC(C)CNC(=O)c1ccccc1SCC(=O)NC12CC3CC(CC(C3)C1)C2,-34%,?,0,-6,?,-42%
Cc1ccc(C(=O)N2CCN(S(=O)(=O)c3ccccc3[N+](=O)[O-])C2)cc1,·,?,37*,92*,20%,1%
c1ccc(CN2CCN(C3=Nc4cccc5cccc3c45)CC2)cc1,-50%,·,18*,48,?,1%
COc1cccc(/C=N/Nc2ccccc2C(=O)O)c1O,-56%,25%,47*,64*,195%,0%
CCOCCCN(Cc1ccco1)C(=O)c1cc2c(=O)[nH]c3ccc(C)cc3c2s1,18%,-11%,-3,-4,·,5%
O=[N+]([O-])c1cccc(Nc2c([N+](=O)[O-])ccc3nonc23)c1,-2%,27%,-3,-12,-15%,0%
COc1ccc(Nc2nc(-c3ccccc3)nc3ccccc23)cc1,-50%,?,-1,-2,?,-11%
COc1ccc(-c2csc(CCn3nc(C)cc3C)n2)cc1,·,29%,20*,24,0%,0%
O=C1CC(O)(C(F)(F)F)Oc2c1ccc1ccccc21 (stereo unspecified),-143%,·,19*,79,22%,-8%
Cc1ccccc1CSc1nnc(-c2ccncc2)o1,-32%,29%,13*,39,-22%,-1%
CCc1nnc(SCC(=O)NC2CC2)n1CC,16%,-25%,-2,-12,38%,-5%
COc1ccccc1NC(=O)Cn1nc(-c2ccc(Cl)cc2)c2ccccc2c1=O,12%,?,16*,-4,·,2%
COc1ccc(NC(=O)CNC(=O)Cn2cnc3sc(C)c(C)c3c2=O)cc1OC,-2%,10µM*,-11,-10,1%,-3%
COc1cc(-c2nn3c(-c4ccccn4)nnc3s2)cc(OC)c1OC,3%,-10%,-1,-33,20%,-2%
NC(C(=O)O)c1nn[nH]n1 (stereo unspecified),·,·,4,7,·,·
OCCCNc1ccccc1,·,5%,·,·,-5%,·
CC(C)CC(=O)NNC(=O)C(C)C,11%,6%,-3,-10,23%,23%
O=C(NCCN1CCN(c2cccc(Cl)c2)CC1)c1ccc(CSc2nc3ccncc3[nH]2)cc1,·,?,-3,19,1.7µM*,1%
Cc1cc(NC(=O)Cc2ccc(Br)cc2)no1,7%,?,5,18,-12%,-2%
CCOCCCNS(=O)(=O)c1ccc(-n2cnnn2)c(OC)c1,-2%,·,9,11,47%,3%
